# From PubChem BioAssay AID1159580 (chemical genetic matrix, 2015)
# Among all 5,500 compounds or so, about 2,000 (36%) were called active. Another 18% or so got no clear call; they are omitted. Some of the results follow. Values without a mark were called inactive. Cut-off read from the data, not from the text of the source: active = normalized growth mostly below about 0.91 (no sharp cut-off); inconclusive = no clear call, values can overlap the other calls; inactive = mostly above about 0.92.
# Test: chemical genetic growth profiling, strain panel (AID 1159580);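 note: tested at 20 µM; growth read once vehicle control cultures reached saturation at 30 °C; 1 = growth at the plate median or of vehicle wells; lower values mean less growth of the strain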
# Conditions: S. cerevisiae deletion strains, growth OD
smiles,measurement,setting,value
COc1ccc(-c2coc3cc(OC(C)=O)cc(OC(C)=O)c3c2=O)cc1,normalized growth,"locus YAL021C, strain ccr4, hits give low values",0.964
same,normalized growth,"locus YAL026C, strain drs2, hits give low values",0.949
same,normalized growth,"locus YAL030W, strain snc1, hits give low values",0.958
same,normalized growth,"locus YBL061C, strain skt5, hits give low values",0.96
same,normalized growth,"locus YBR009C, strain hhf1, hits give low values",0.958
same,normalized growth,"locus YBR023C, strain chs3, hits give low values",0.967
same,normalized growth,"locus YBR171W, strain sec66, hits give low values",0.937
same,normalized growth,"locus YBR231C, strain swc5, hits give low values",0.957
same,normalized growth,"locus YBR279W, strain paf1, hits give low values",0.984
same,normalized growth,"locus YCL011C, strain gbp2, hits give low values",0.919
same,normalized growth,"locus YCL016C, strain dcc1, hits give low values",0.925
same,normalized growth,"locus YCL061C, strain MRC1, hits give low values",0.96
same,normalized growth,"locus YCL069W, strain vba3, hits give low values",0.953
same,normalized growth,"locus YCR088W, strain abp1, hits give low values",0.968
same,normalized growth,"locus YDL005C, strain med2, hits give low values",0.961
same,normalized growth,"locus YDL040C, strain nat1, hits give low values",0.983
same,normalized growth,"locus YDR001C, strain nth1, hits give low values",0.939
same,normalized growth,"locus YDR069C, strain doa4, hits give low values",0.92
same,normalized growth,"locus YDR137W, strain rgp1, hits give low values",0.871
same,normalized growth,"locus YDR159W, strain sac3, hits give low values",0.953
same,normalized growth,"locus YDR195W, strain ref2",1.01
same,normalized growth,"locus YDR297W, strain sur2, hits give low values",0.985
same,normalized growth,"locus YDR334W, strain swr1, hits give low values",0.887 (active)
same,normalized growth,"locus YDR335W, strain msn5, hits give low values",0.967
same,normalized growth,"locus YDR392W, strain spt3, hits give low values",0.576 (active)
same,normalized growth,"locus YEL003W, strain gim4, hits give low values",0.977
same,normalized growth,"locus YEL037C, strain rad23, hits give low values",0.972
same,normalized growth,"locus YEL061C, strain CIN8 (second series), hits give low values",0.965
same,normalized growth,"locus YER015W, strain faa2, hits give low values",0.951
same,normalized growth,"locus YER016W, strain bim1, hits give low values",0.972
same,normalized growth,"locus YER111C, strain swi4, hits give low values",0.968
same,normalized growth,"locus YER155C, strain BEM2 (second series), hits give low values",0.878
same,normalized growth,"locus YFR010W, strain ubp6, hits give low values",0.955
same,normalized growth,"locus YGL167C, strain pmr1, hits give low values",0.965
same,normalized growth,"locus YGL173C, strain kem1, hits give low values",0.922
same,normalized growth,"locus YGL227W, strain vid30, hits give low values",0.955
same,normalized growth,"locus YGL240W, strain doc1, hits give low values",0.961
same,normalized growth,"locus YGL253W, strain hxk2, hits give low values",0.925
same,normalized growth,"locus YHR013C, strain ard1, hits give low values",0.902
same,normalized growth,"locus YHR027C, strain rpn1, hits give low values",0.951
same,normalized growth,"locus YHR142W, strain chs7, hits give low values",0.874 (active)
same,normalized growth,"locus YJL092W, strain hpr5, hits give low values",0.923
same,normalized growth,"locus YJL095W, strain BCK1 (second series), hits give low values",0.963
same,normalized growth,"locus YJL115W, strain asf1, hits give low values",0.914
same,normalized growth,"locus YJL129C, strain trk1, hits give low values",0.861 (active)
same,normalized growth,"locus YJL154C, strain vps35, hits give low values",0.97
same,normalized growth,"locus YJL164C, strain tpk1, hits give low values",0.935
same,normalized growth,"locus YJL166W, strain qcr8, hits give low values",0.944
same,normalized growth,"locus YJL187C, strain SWE1, hits give low values",0.961
same,normalized growth,"locus YKL160W, strain elf1, hits give low values",0.988
same,normalized growth,"locus YKR026C, strain gcn3, hits give low values",0.965
same,normalized growth,"locus YKR091W, strain srl3, hits give low values",0.958
same,normalized growth,"locus YLL001W, strain dnm1, hits give low values",0.929
same,normalized growth,"locus YLL026W, hits give low values",0.967
same,normalized growth,"locus YLL041C, strain sdh2, hits give low values",0.963
same,normalized growth,"locus YLR027C, strain aat2, hits give low values",0.936
same,normalized growth,"locus YLR221C, strain rsa3, hits give low values",0.922
same,normalized growth,"locus YLR258W, strain gsy2, hits give low values",0.964
same,normalized growth,"locus YLR262C, strain YPT6 (second series), hits give low values",0.889
same,normalized growth,"locus YLR320W, strain mms22, hits give low values",0.927
same,normalized growth,"locus YLR342W, strain FKS1, hits give low values",0.968
same,normalized growth,"locus YLR357W, strain rsc2, hits give low values",0.981
same,normalized growth,"locus YLR370C, strain arc18, hits give low values",0.954
same,normalized growth,"locus YLR384C, strain iki3, hits give low values",0.968
same,normalized growth,"locus YML120C, strain ndi1, hits give low values",0.925
same,normalized growth,"locus YMR058W, strain fet3, hits give low values",0.935
same,normalized growth,"locus YMR125W, strain sto1, hits give low values",0.914
same,normalized growth,"locus YMR129W, hits give low values",0.966
same,normalized growth,"locus YMR205C, strain PFK2, hits give low values",0.91
same,normalized growth,"locus YMR231W, strain pep5, hits give low values",0.978
same,normalized growth,"locus YNL071W, strain lat1, hits give low values",0.845 (active)
same,normalized growth,"locus YNL209W, strain ssb2, hits give low values",0.963
same,normalized growth,"locus YNL248C, strain rpa49, hits give low values",0.967
same,normalized growth,"locus YNL322C, strain KRE1 (second series), hits give low values",0.923
same,normalized growth,"locus YNR049C, strain mso1, hits give low values",0.954
same,normalized growth,"locus YOR001W, strain rrp6, hits give low values",0.971
same,normalized growth,"locus YOR070C, strain gyp1, hits give low values",0.972
same,normalized growth,"locus YOR080W, strain dia2, hits give low values",0.955
same,normalized growth,"locus YOR083W, strain WHI5, hits give low values",0.976
same,normalized growth,"locus YOR106W, strain vam3, hits give low values",0.928
same,normalized growth,"locus YOR265W, strain rbl2, hits give low values",0.963
same,normalized growth,"locus YOR270C, strain vph1, hits give low values",0.834
same,normalized growth,"locus YPL051W, strain arl3, hits give low values",0.959
same,normalized growth,"locus YPL078C, strain atp4, hits give low values",0.968
same,normalized growth,"locus YPL106C, strain sse1, hits give low values",0.913
same,normalized growth,"locus YPL240C, strain hsp82, hits give low values",0.956
